Measurements as given in PubChem BioAssay.
“And” between values parts separate entries of the source, which are not always exact repeats. Equal values may be shown once. For some of these results: Entries with a potency or affinity are not part of this list. The source made the active and inactive calls. Unless noted, the rule behind the calls is not given here.

Tests used:
[1] = antimalarial activity against Dd2 strain (AID 2302;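 active = growth inhibition above 50% at the single 2 µM test dose, taken to imply half-maximal potency below 2 µM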;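 note: 0% = DMSO untreated growth and 100% = chloroquine plus artemisinin killed control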); conditions: P. falciparum Dd2 in RBCs, LDH growth readout, 72 h; at 2 µM; active compounds read high
[2] = human hepatoma cell viability loss – ATP luminescence, cytotoxicity control for P. falciparum antimalarial project, primary screen (AID 2303;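 active = inhibition above 50%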;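 note: 0% = DMSO wells and 100% = digitonin-killed cells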); conditions: HepG2 viability, 24-48 h, at 10 µM, active compounds read high
[3] = target: L-lactate dehydrogenase (Plasmodium falciparum (isolate CDC / Honduras)) (UniProt Q27743); test: PfLDH activity inhibition – cell lysate, 3D7 strain, counter-screen for P. falciparum growth inhibition project (AID 2304);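 note: 0% = vehicle and 100% = reference inhibitor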; conditions: P. falciparum 3D7 crude extract, LDH APAD/NBT absorbance; at 2 µM; active compounds read high
[4] = inhibition of 3D7 malaria parasite growth – strain 3D7 (AID 2306);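 note: 0% = DMSO wells and 100% = chloroquine plus artemisinin control wells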; conditions: P. falciparum 3D7 erythrocytic growth, LDH absorbance, 72 h; at 2 µM; active compounds read high
[5] = target: Calcium-dependent protein kinase 1 (Plasmodium falciparum (isolate 3D7)) (UniProt P62344); test: PfCDPK1 kinase inhibitors, biochemical, TCAMS library (AID 1159585; cut-off not given, nearly all actives have IC50 up to about 0.98 µM;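 note: inhibitors leave more ATP so luminescence rises with inhibition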); conditions: recombinant PfCDPK1, Kinase-Glo ATP depletion luminescence
[6] = target: Plasmodium falciparum protein kinase 6 (PK6, PF3D7_1337100) (UniProt Q8IDW1); test: PfPK6 kinase inhibitors, biochemical, TCAMS library (AID 1159586); conditions: recombinant PfPK6, Kinase-Glo ATP depletion luminescence
[7] = target: Protein kinase 7 (PK7), Plasmodium falciparum 3D7 (PF3D7_0213400) (UniProt Q7YTF7); test: inhibition of Plasmodium PK7 catalytic activity – biochemical, TCAMS antimalarial set, Kinase-Glo luminescence (AID 1159587); conditions: recombinant PfPK7, Kinase-Glo ATP depletion luminescence
[8] = target: Calcium-dependent protein kinase 4 (Plasmodium falciparum (isolate 3D7)) (UniProt Q8IBS5); test: PfCDPK4 kinase inhibitors, biochemical, TCAMS library (AID 1159588; cut-off not given, nearly all actives have IC50 up to about 0.91 µM); conditions: recombinant PfCDPK4, Kinase-Glo ATP depletion luminescence
Sequence of Calcium-dependent protein kinase 4 (Plasmodium falciparum (isolate 3D7)) (Q8IBS5 whole entry, looked up): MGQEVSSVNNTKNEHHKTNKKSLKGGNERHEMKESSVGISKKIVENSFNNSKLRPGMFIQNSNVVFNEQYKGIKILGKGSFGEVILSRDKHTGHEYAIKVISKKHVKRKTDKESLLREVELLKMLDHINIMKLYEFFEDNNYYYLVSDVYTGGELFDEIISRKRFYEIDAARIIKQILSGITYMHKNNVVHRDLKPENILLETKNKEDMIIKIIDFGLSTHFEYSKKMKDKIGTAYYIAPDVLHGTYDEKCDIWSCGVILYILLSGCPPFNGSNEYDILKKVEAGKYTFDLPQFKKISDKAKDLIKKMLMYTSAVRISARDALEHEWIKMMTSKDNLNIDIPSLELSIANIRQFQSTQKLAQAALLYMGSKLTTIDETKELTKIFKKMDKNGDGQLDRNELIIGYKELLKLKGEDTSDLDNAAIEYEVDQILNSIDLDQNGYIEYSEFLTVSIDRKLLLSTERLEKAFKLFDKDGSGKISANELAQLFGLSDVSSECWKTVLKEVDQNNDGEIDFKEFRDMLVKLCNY

Sequence of L-lactate dehydrogenase (Plasmodium falciparum (isolate CDC / Honduras)) (Q27743 whole entry, looked up): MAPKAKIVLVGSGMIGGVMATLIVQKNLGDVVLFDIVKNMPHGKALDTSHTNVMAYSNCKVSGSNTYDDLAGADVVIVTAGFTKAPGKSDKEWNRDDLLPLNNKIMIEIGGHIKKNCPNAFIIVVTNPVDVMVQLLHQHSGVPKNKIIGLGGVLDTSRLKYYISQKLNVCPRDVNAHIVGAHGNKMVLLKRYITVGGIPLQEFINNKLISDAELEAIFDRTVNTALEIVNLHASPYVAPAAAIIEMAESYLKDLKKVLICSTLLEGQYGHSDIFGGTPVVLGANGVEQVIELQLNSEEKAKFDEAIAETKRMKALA
Sequence of Calcium-dependent protein kinase 1 (Plasmodium falciparum (isolate 3D7)) (P62344 whole entry, looked up): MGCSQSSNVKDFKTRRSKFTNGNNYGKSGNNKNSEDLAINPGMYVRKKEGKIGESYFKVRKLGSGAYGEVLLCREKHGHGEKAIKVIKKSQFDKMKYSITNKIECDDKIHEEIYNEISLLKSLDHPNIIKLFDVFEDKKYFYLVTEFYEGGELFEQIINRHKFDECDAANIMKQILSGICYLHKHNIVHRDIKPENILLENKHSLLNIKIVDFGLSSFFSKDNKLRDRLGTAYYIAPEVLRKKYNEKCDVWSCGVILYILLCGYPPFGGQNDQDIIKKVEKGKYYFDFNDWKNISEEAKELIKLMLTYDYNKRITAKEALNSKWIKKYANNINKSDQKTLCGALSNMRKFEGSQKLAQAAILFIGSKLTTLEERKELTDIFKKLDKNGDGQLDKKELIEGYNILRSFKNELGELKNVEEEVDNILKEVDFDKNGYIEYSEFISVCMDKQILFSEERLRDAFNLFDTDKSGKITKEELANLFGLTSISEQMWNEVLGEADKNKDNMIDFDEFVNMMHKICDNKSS
Sequence of Protein kinase 7 (PK7), Plasmodium falciparum 3D7 (PF3D7_0213400) (Q7YTF7 1-343): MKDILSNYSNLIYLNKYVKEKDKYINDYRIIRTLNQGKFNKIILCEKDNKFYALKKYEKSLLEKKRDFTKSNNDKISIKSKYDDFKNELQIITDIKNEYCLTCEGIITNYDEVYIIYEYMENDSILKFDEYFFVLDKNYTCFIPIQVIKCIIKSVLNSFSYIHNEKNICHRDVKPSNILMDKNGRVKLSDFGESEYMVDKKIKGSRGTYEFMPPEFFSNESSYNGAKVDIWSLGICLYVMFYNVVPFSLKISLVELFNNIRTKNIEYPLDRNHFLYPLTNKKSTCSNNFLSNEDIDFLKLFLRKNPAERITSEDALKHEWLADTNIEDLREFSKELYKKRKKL
Sequence of Plasmodium falciparum protein kinase 6 (PK6, PF3D7_1337100) (Q8IDW1 1-305): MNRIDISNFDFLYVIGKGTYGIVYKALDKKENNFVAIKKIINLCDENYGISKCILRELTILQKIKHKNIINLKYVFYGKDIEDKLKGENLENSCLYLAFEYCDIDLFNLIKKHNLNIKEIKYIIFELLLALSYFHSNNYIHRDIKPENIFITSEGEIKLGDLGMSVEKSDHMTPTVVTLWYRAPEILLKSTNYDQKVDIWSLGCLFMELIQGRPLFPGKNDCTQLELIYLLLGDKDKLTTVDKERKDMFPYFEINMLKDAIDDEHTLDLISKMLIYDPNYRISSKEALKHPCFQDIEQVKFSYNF

CC(C)(CNC(=O)[C@@H]1CCCN(Cc2ccc(Cl)cc2)C1)c1nc(-c2ccc(Cl)c(O)c2)c(-c2ccncc2)[nH]1
active: inhibition [2] 66% | growth inhibition [4] 97%
inactive: growth inhibition [1] 37% | inhibition [3] -2% | outcome [5] | outcome [6] | outcome [7] | outcome [8]

COc1ccc2nc(C)cc(NN=Cc3ccccc3Cl)c2c1
inactive: inhibition [2] 0% | inhibition [3] 5% | outcome [5] | outcome [6] | outcome [7] | outcome [8]
active: growth inhibition [1] 100% | growth inhibition [4] 100%

Cc1cccc2[nH]c(-c3ccc(-c4cccc(CN5CCCC5CN)c4)s3)nc12 (stereo not drawn)
active: growth inhibition [4] 91%
inactive: growth inhibition [1] 45% | inhibition [2] 20% | inhibition [3] 5% | outcome [5] | outcome [6] | outcome [7] | outcome [8]

CCCCCN1CCCC1CNS(=O)(=O)c1ccc(C(=O)Nc2cccc(C(F)(F)F)c2)cc1 (stereo not drawn)
inactive: growth inhibition [1] -1% | inhibition [2] 16% | inhibition [3] -4% | outcome [5] | outcome [6] | outcome [7] | outcome [8]
active: growth inhibition [4] 95%

Cc1cc(C2CCN(CCCCNC(=O)c3ccc(NC(=O)c4ccc(Cl)cc4)cc3)CC2)c(C)cc1OCc1cccnc1
active: growth inhibition [1] 90% | growth inhibition [4] 101%
inactive: inhibition [2] 39% | inhibition [3] 0% | outcome [5] | outcome [6] | outcome [7] | outcome [8]

Cc1[nH]c2cccc(F)c2c(=O)c1Cc1ccc(Cl)cc1 (tested in a mixture with another compound)
active: growth inhibition [1] 94% and 92% | growth inhibition [4] 94% and 93%
inactive: inhibition [2] 7% and 6% | inhibition [3] 5% | outcome [5] | outcome [6] | outcome [7] | outcome [8]

O=C(NCCCCN1CCC(c2ccc(OC(F)(F)F)cc2)CC1)c1ccc(NC(=O)c2ccc(Cl)cc2)cc1
active: growth inhibition [1] 98% | growth inhibition [4] 99%
inactive: inhibition [2] 24% | inhibition [3] -3% | outcome [5] | outcome [6] | outcome [7] | outcome [8]

O=c1cc(NCCCNCc2ccc(Cl)c(Cl)c2)[nH]c2cc(Cl)ccc12
active: growth inhibition [1] 51% | growth inhibition [4] 95%
inactive: inhibition [2] 1% | inhibition [3] 1% | outcome [5] | outcome [6] | outcome [7] | outcome [8]

Cc1ccc2nc(C)cc(NC(=O)Nc3ccc(N(C)C)cc3)c2c1
active: growth inhibition [4] 100%
inactive: growth inhibition [1] 41% | inhibition [2] 12% | inhibition [3] -3% | outcome [5] | outcome [6] | outcome [7] | outcome [8]

Cc1cccc2[nH]c(-c3cccc(-c4cccc(CNCCCN5CCCC5=O)c4)c3)nc12
active: growth inhibition [1] 76% | growth inhibition [4] 100%
inactive: inhibition [2] 9% | inhibition [3] 2% | outcome [5] | outcome [6] | outcome [7] | outcome [8]

COc1ccccc1C1CCN(C2CCC(NC(=O)/C=C/c3cc(F)cc(F)c3)CC2)CC1 (stereo not drawn)
active: growth inhibition [4] 91%
inactive: growth inhibition [1] 15% | inhibition [2] 45% | inhibition [3] 0% | outcome [5] | outcome [6] | outcome [7] | outcome [8]

CC(=O)Nc1ccc(OCCN(Cc2ccccc2C(F)(F)F)c2ccc(C#N)c(C(F)(F)F)c2)cc1
inactive: inhibition [2] 8% | inhibition [3] 0% | outcome [5] | outcome [6] | outcome [7] | outcome [8]
active: growth inhibition [1] 81% | growth inhibition [4] 101%

CN(C)CCNC(=O)N1CCCN(c2ncnc3cc(-c4ccccc4)sc23)CC1
inactive: growth inhibition [1] 37% | inhibition [2] 5% | inhibition [3] 5% | outcome [5] | outcome [6] | outcome [7] | outcome [8]
active: growth inhibition [4] 96%

CCCc1cc(Cc2cnc(N)nc2N)cc(CCC)c1OC
inactive: growth inhibition [1] 1% | inhibition [2] 18% | inhibition [3] 1% | outcome [5] | outcome [6] | outcome [7] | outcome [8]
active: growth inhibition [4] 92%

O=S(=O)(NCCN1CCCC1)c1cccc(-c2ccccc2CNC2Cc3ccccc3C2)c1
active: growth inhibition [1] 76% | growth inhibition [4] 99%
inactive: inhibition [2] 35% | inhibition [3] -3% | outcome [5] | outcome [6] | outcome [7] | outcome [8]

CC(C)CNCc1cccc(-c2ccc(CNC3CCN(Cc4ccccc4)CC3)cc2)c1
active: growth inhibition [1] 99% | growth inhibition [4] 100%
inactive: inhibition [2] 44% | inhibition [3] 3% | outcome [5] | outcome [6] | outcome [7] | outcome [8]

Cc1sc2ccc(Cl)cc2c1S(=O)(=O)Nc1ccc2nccc(N3C[C@@H](C)N[C@@H](C)C3)c2c1
active: growth inhibition [1] 100% | growth inhibition [4] 100%
inactive: inhibition [2] 17% | inhibition [3] 0% | outcome [5] | outcome [6] | outcome [7] | outcome [8]

COc1ccccc1N1CCN(Cc2cc(C(C)C)c(C)cc2O)CC1
active: growth inhibition [1] 98% | growth inhibition [4] 97%
inactive: inhibition [2] 7% | inhibition [3] 2% | outcome [5] | outcome [6] | outcome [7] | outcome [8]

O=C(Cn1cc(C=C2SC(=NC3CCCC3)N(C3CCCC3)C2=O)c2ccccc21)N1CCCC1
active: growth inhibition [1] 100% | growth inhibition [4] 100%
inactive: inhibition [2] 5% | inhibition [3] -1% | outcome [5] | outcome [6] | outcome [7] | outcome [8]

CCCCCCCCNc1c2ccc(Cl)cc2nc2ccc(OC)cc12
inactive: inhibition [2] 11% | inhibition [3] -3% | outcome [5] | outcome [6] | outcome [7] | outcome [8]
active: growth inhibition [1] 96% | growth inhibition [4] 89%

Clc1ccc2c(NN=Cc3cccnc3)ccnc2c1
active: growth inhibition [1] 86% | growth inhibition [4] 100%
inactive: inhibition [2] -9% | inhibition [3] 3% | outcome [5] | outcome [6] | outcome [7] | outcome [8]

O=C(Nc1ccc(-c2cccc(-c3nc4ccc(C(F)(F)F)cc4[nH]3)c2)cc1)c1cccnc1
active: inhibition [2] 74% | growth inhibition [4] 100%
inactive: growth inhibition [1] 24% | inhibition [3] -5% | outcome [5] | outcome [6] | outcome [7] | outcome [8]

O=C(Nc1cccc(CN2CCCN(Cc3ccc(O)cc3)CC2)c1)c1cccc(Cl)c1
active: growth inhibition [4] 96%
inactive: growth inhibition [1] 41% | inhibition [2] 10% | inhibition [3] 5% | outcome [5] | outcome [6] | outcome [7] | outcome [8]

CN1CCC(NCc2ccc(-c3ccc(S(=O)(=O)NC4CCC4)s3)cc2)CC1
inactive: growth inhibition [1] 31% | inhibition [2] 31% | inhibition [3] 1% | outcome [5] | outcome [6] | outcome [7] | outcome [8]
active: growth inhibition [4] 92%

CCc1cc(I)c2c(c1)C(NCCCNc1cc(=O)c3ccccc3[nH]1)CCN2 (stereo not drawn)
inactive: growth inhibition [1] 32% | inhibition [2] 19% | inhibition [3] -1% | outcome [5] | outcome [6] | outcome [7] | outcome [8]
active: growth inhibition [4] 89%

O=C1c2cc(I)ccc2SC1c1ccccc1 (stereo not drawn)
inactive: inhibition [2] -7% | inhibition [3] -2% | outcome [5] | outcome [6] | outcome [7] | outcome [8]
active: growth inhibition [1] 98% | growth inhibition [4] 96%

COc1ccc(-c2cc(C(=O)N[C@@H](CC3CCCCC3)C(=O)NCCN3CCCCC3)ccc2O)cc1
inactive: inhibition [2] 3% | inhibition [3] 0% | outcome [5] | outcome [6] | outcome [7] | outcome [8]
active: growth inhibition [1] 72% | growth inhibition [4] 98%

O=C(NC1CCN(Cc2ccccc2)CC1)c1ccc(-c2nc3cc(F)c(F)cc3[nH]2)s1
active: growth inhibition [1] 97% | growth inhibition [4] 101%
inactive: inhibition [2] 6% | inhibition [3] 1% | outcome [5] | outcome [6] | outcome [7] | outcome [8]

CC(=O)Nc1ccc(CN2Cc3ccc(NC(=O)Nc4ccc(Oc5ccccc5)cc4)cc3C2)s1
active: growth inhibition [4] 91%
inactive: growth inhibition [1] 25% | inhibition [2] 9% | inhibition [3] 6% | outcome [5] | outcome [6] | outcome [7] | outcome [8]

COc1cc(Cc2cnc(N)nc2N)cc(OCCCCc2nn[nH]n2)c1OC
active: growth inhibition [4] 97%
inactive: growth inhibition [1] 0% | inhibition [2] 7% | inhibition [3] 1% | outcome [5] | outcome [6] | outcome [7] | outcome [8]

CS(=O)(=O)c1ccc(CCNCc2ccc(-c3ccc(CN(C(=O)c4cccc(C#N)c4)C4CCN(Cc5ccccc5)CC4)cc3)nc2)cc1
inactive: inhibition [2] 20% | inhibition [3] 1% | outcome [5] | outcome [6] | outcome [7] | outcome [8]
active: growth inhibition [1] 56% | growth inhibition [4] 96%

CS(=O)(=O)c1ccc(CNCc2cccc(-c3cccc(-c4nc5ccc(F)cc5[nH]4)c3)c2)cc1
active: growth inhibition [1] 84% | growth inhibition [4] 102%
inactive: inhibition [2] 11% | inhibition [3] -3% | outcome [5] | outcome [6] | outcome [7] | outcome [8]

O=C(Nc1cccc(-c2ccc(-c3nc4ccc(F)cc4[nH]3)cc2)c1)c1cccnc1
active: growth inhibition [1] 92% | growth inhibition [4] 101%
inactive: inhibition [2] 27% | inhibition [3] -4% | outcome [5] | outcome [6] | outcome [7] | outcome [8]

CCc1cn(CC(=O)N(CCOc2ccc(-c3ccc(C(F)(F)F)cc3)cc2)CCN(CC)CC)c(SCc2ccc(F)cc2)nc1=O
inactive: growth inhibition [1] 29% | inhibition [2] 46% | inhibition [3] -3% | outcome [5] | outcome [6] | outcome [7] | outcome [8]
active: growth inhibition [4] 95%

COc1ccc(NC(=O)NC2CCN(CCCOc3ccnc4cc(Cl)ccc34)C2)cc1OC (stereo not drawn)
inactive: growth inhibition [1] 16% | inhibition [2] 6% | inhibition [3] 1% | outcome [5] | outcome [6] | outcome [7] | outcome [8]
active: growth inhibition [4] 90%

O=C(Nc1cc(Cl)ccc1O)c1ccc(Oc2ccc(C(=O)Nc3cc(Cl)ccc3O)cc2)cc1
inactive: inhibition [2] 32% | inhibition [3] -3% | outcome [5] | outcome [6] | outcome [7] | outcome [8]
active: growth inhibition [1] 91% | growth inhibition [4] 97%

O=C(NC(Nc1ccc([N+](=O)[O-])cc1)C(Cl)(Cl)Cl)c1cccc(Cl)c1 (stereo not drawn)
active: growth inhibition [4] 92%
inactive: growth inhibition [1] 17% | inhibition [2] -2% | inhibition [3] 0% | outcome [5] | outcome [6] | outcome [7] | outcome [8]

O=C(NCCCCCN1CCC(c2c[nH]c3ccccc23)CC1)Nc1ccc(I)cc1
inactive: growth inhibition [1] -1% | inhibition [3] 2% | outcome [5] | outcome [6] | outcome [7] | outcome [8]
active: inhibition [2] 51% | growth inhibition [4] 100%

COc1ccc2nccc([C@@H](O)CN3CCC(NCc4ccc5c(c4)nnn5C(C)C)CC3)c2c1
active: growth inhibition [4] 100%
inactive: growth inhibition [1] 40% | inhibition [2] 15% | inhibition [3] 0% | outcome [5] | outcome [6] | outcome [7] | outcome [8]

CN(C)CCCOc1ccc(CCCCc2ccc(Cl)cc2C(=O)c2ccccc2)cc1
active: growth inhibition [4] 92%
inactive: growth inhibition [1] 8% | inhibition [2] 8% | inhibition [3] -7% | outcome [5] | outcome [6] | outcome [7] | outcome [8]

OC(CNc1ccnc(Nc2cccc(Cl)c2)n1)c1cccc(C(F)(F)F)c1 (stereo not drawn)
active: growth inhibition [1] 98% | growth inhibition [4] 101%
inactive: inhibition [2] 11% | inhibition [3] 4% | outcome [5] | outcome [6] | outcome [7] | outcome [8]
